In this test the test system is iBMDM (immortalised mouse bone-marrow-derived macrophages), LPS-stimulated. In words: mitochondrial superoxide (MitoSOX fluorescence) fold increase over unstimulated control; higher = more LPS-induced mitochondrial ROS (less inhibition). Conditions: inhibitor concentration: 500 nM, LPS: 100 ng/ml. Summed up: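 After 20 h in phenol-red-free 1% FCS/DMEM in black 96-well plates, immortalised mouse bone-marrow-derived macrophages were exposed to kinase inhibitors (500 nM) for 30 min, 1 μM MitoSox for 10 min and then LPS (100 ng/ml). A ClarioStar plate reader recorded fluorescence at 510/580 nm every 60 min for 4 h. The reported mitochondrial superoxide is the mean fold induction versus untreated macrophages over triplicate wells.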

± gives the standard deviation of the averaged measurements.

`O=C(Nc1cc(C(F)(F)F)cc(C(F)(F)F)c1)c1cc(Cl)ccc1O`: the mitochondrial superoxide was determined as 0.988 ± 0.04 (time after LPS: 1 h), 1.04 ± 0.033 (time after LPS: 2 h) and 1.01 ± 0.054 (time after LPS: 4 h).
On the same counts, the results for `CN(C[C@@H]1COCCO1)S(=O)(=O)Nc1ccc2ccc3ncc(-c4cnn(C)c4)cc3c(=O)c2c1` are 1.26 ± 0.029, 1.51 ± 0.054 and 1.76 ± 0.048.
In the case of `CC(C)(C)c1nc(-c2cccc(NS(=O)(=O)c3c(F)cccc3F)c2F)c(-c2ccnc(N)n2)s1`, the mitochondrial superoxide is, setting by setting: (time after LPS: 1 h) 1.25 ± 0.046; (time after LPS: 2 h) 1.43 ± 0.054; (time after LPS: 4 h) 1.73 ± 0.12.
On the same counts, the results for `COc1cc2ncnc(Nc3cccc(Cl)c3)c2cc1OC` [AG-1478 (Tyrphostin AG-1478)] are 1.11 ± 0.082, 1.54 ± 0.039 and 1.65 ± 0.057.
In the same order, the values of `CN(C)C/C=C/C(=O)Nc1cc2c(Nc3ccc(F)c(Cl)c3)ncnc2cc1O[C@H]1CCOC1` [Afatinib (BIBW2992)] are 1.54 ± 0.068, 1.6 ± 0.047 and 1.77 ± 0.11.
As for `CCN1CCN(c2ccc(Nc3cc(N(C)C(=O)Nc4c(Cl)c(OC)cc(OC)c4Cl)ncn3)cc2)CC1`, the mitochondrial superoxide came to 1.2 ± 0.021 (time after LPS: 1 h), 1.24 ± 0.035 (time after LPS: 2 h) and 1.35 ± 0.06 (time after LPS: 4 h).
In the same order, the values of `CN1CCN(c2ccc3nc(-c4c(N)c5c(F)cccc5[nH]c4=O)[nH]c3c2)CC1` [Dovitinib (TKI-258) Dilactic Acid] are 1.28 ± 0.073, 1.32 ± 0.03 and 1.51 ± 0.041.
On the same counts, the results for `CCN(CC)CCNC(=O)c1c(C)[nH]c(/C=C2\C(=O)Nc3ccc(F)cc32)c1C` [Sunitinib Malate] are 1.61 ± 0.057, 1.73 ± 0.072 and 1.7 ± 0.099.
On the same counts, the results for `CO[C@H]1C[C@@H]2CC[C@@H](C)[C@@](O)(O2)C(=O)C(=O)N2CCCC[C@H]2C(=O)O[C@H]([C@H](C)C[C@@H]2CC[C@@H](OC(=O)C(C)(CO)CO)[C@H](OC)C2)CC(=O)[C@H](C)/C=C(\C)[C@@H](O)[C@@H](OC)C(=O)[C@H](C)C[C@H](C)/C=C/C=C/C=C/1C` are 1.55 ± 0.051, 1.65 ± 0.098 and 1.75 ± 0.089.
For `Cc1ccc(-n2nc(C(C)(C)C)cc2NC(=O)Nc2ccc(OCCN3CCOCC3)c3ccccc23)cc1` [BIRB 796 (Doramapimod)], the mitochondrial superoxide is 0.987 ± 0.051 (time after LPS: 1 h), 1.11 ± 0.024 (time after LPS: 2 h) and 1.22 ± 0.032 (time after LPS: 4 h).
On the same counts, the results for `C[C@@H]1CN(CC(=O)Nc2ccc3c(c2)Cc2cccc(-c4cc(=O)cc(N5CCOCC5)o4)c2S3)C[C@H](C)O1` are 1.2 ± 0.07, 1.31 ± 0.059 and 1.44 ± 0.015.
On the same counts, the results for `O=Nc1c(-c2c(O)[nH]c3cc(Br)ccc23)[nH]c2ccccc12` are 1.3 ± 0.081, 1.43 ± 0.041 and 1.64 ± 0.067.
On the same counts, the results for `COc1ccc(-c2nc(N3CCOCC3)c3sc(CN(C)c4ncc(C(=O)NO)cn4)cc3n2)cn1` are 1.31 ± 0.095, 1.52 ± 0.1 and 1.77 ± 0.17.

The values are drawn from the supplement of paper PMC7393113.
